For orientation: inhibition means the change of the read-out against control, counted positive when it falls.

The whole screen tested about 2,200 compounds, of which about 530 (24%) were called active.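 The calls were made as follows: active = inhibition above a set limit at one or more concentrations of the dose series; inactive = inhibition under that limit at every dose.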 Not all results are given here. Results with a measured potency or affinity are listed apart.

This assay in a line: S. Typhimurium nonspecific reporter signal inhibition – Salmonella Typhimurium, GFP fluorescence, counter-screen for PhoP regulon inhibitor project, dose response (AID 2401).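 Also: S. typhimurium with Mg-insensitive nmpC-GFP reporter grown at 10 µM Mg2+; drop in reporter fluorescence reflects general culture growth inhibition.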 Particulars: 4 h; series mostly up to 150 µM; inhibition: at the top concentration. (In general: Counterscreens check selectivity or assay interference.)
In the case of `Cc1[nH]n(-c2ncc(-c3ccc(Cl)cc3)s2)c(=O)c1C(c1ccc(Cl)cc1)C(C#N)C#N` (stereo not drawn), the “inhibition” value was 15.4% (inactive). In the case of `CCN(C(C)=O)c1nc(CSc2nnc(NC(C)C)s2)cs1`, the “inhibition” value is -24.8% (inactive). The figure for `c1ccc2[nH]c(CSc3nccs3)nc2c1` is -13.7% (inactive); for `Cc1ccccc1OCC(=O)N/N=C/c1ccco1` it is -2.6% (inactive). The figure for `S=c1[nH]nc(Cc2cccc3ccccc23)o1` is -10.8% (inactive); for `CC(=O)c1cccc(NC(=O)NCc2ccco2)c1` it is -14% (inactive); for `Cc1ccc(NC(=O)c2cc(S(=O)(=O)N3CCC4(CC3)OCCO4)ccc2F)cc1` it is -20.2% (inactive). For `O=C(c1cn(-c2ccccc2)nc1-c1cccnc1)N1CCCCC1` the value was -2.75% (inactive). Take `CC(=O)N1CCC(N(CCN2CCOCC2)C(=S)Nc2cccc(C)c2C)CC1`: the “inhibition” value is -9.15% (inactive). Turning to `Cc1c(Cl)cccc1NC(=O)CSCC(N)=O`, the “inhibition” value was -19.7% (inactive).

For the compound `COc1cc(C2Nc3cccc4cccc(c34)N2)cc(OC)c1OC(C)=O`, the “inhibition” value was 13% (inactive). The figure for `CC(=O)Oc1c2occc2cc2ccc(=O)oc12` is 36.6% (inactive); for `Cc1ccc2c(c1)cc(CN(Cc1ccc3c(c1)OCO3)C(=O)c1cnccn1)c1nnnn12` it is -12.1% (inactive); for `CSc1ccc(C(=O)/C=C/c2ccc(N)cc2)cc1` it is 2.91% (inactive). For `Cc1cccc(NC(=O)c2cc(N3C(=O)CCC3=O)ccc2Cl)n1` the value was -12.3% (inactive). The figure for `O=C(CSc1n[nH]c(=O)[nH]c1=O)N/N=C/c1ccccc1` is -7.03% (inactive). Turning to `O=C(CSc1nc2ccccc2s1)Nc1ccc(N2CCOCC2)c(Cl)c1`, the “inhibition” value is 32.1% (inactive).

Turning to `Cc1ccc([N+](=O)[O-])cc1NC(=S)NC(=O)C(C)(C)C`, the “inhibition” value is -25.1% (inactive). For `Cc1ccccc1-n1c(C)cc(/C=N/Nc2ccc([N+](=O)[O-])cn2)c1C` the value was -15.1% (inactive); for `CN(CCO)c1cc(Sc2nc3ccccc3s2)c2nonc2c1[N+](=O)[O-]`, 2.98% (inactive); for `Cc1cc([N+](=O)[O-])ccc1NC(=O)Cc1ccc(F)cc1`, -6.18% (inactive). Regarding `O=C(CSCc1ccccc1)N/N=C/c1ccccc1OCc1ccccc1`, the “inhibition” value was -9.85% (inactive).

As for `COc1ccc(-n2ncc(S(=O)(=O)c3ccccc3)c2-c2ccc(Cl)cc2)cc1`, the “inhibition” value was -11.5% (inactive). For `COc1ccc(Cl)cc1C(=O)Nc1ccc(NC(=O)c2ccco2)cc1` the value was -4.5% (inactive).

As to `O=C(Nc1cccc(Cl)c1)C1C2CCC3C(CCC21)C3(Cl)Cl` (stereo not drawn), the “inhibition” value was -13.9% (inactive).

`COc1cccc(-n2c(N)c(C(=O)Nc3c(C)n(C)n(-c4ccccc4)c3=O)c3nc4ccccc4nc32)c1`: the “inhibition” value is -17.2% (inactive). The figure for `COc1ccc(N2C(=O)CC(Sc3nc(C)c4c(n3)CCCC4)C2=O)cc1` (stereo not drawn) is -8% (inactive); for `COc1ccc(-c2cnn3c(N)c(S(=O)(=O)C(C)(C)C)cnc23)cc1` it is -1.79% (inactive). For `Cc1ccc2nc(NNC(=O)c3ccc(S(=O)(=O)N4CCc5ccccc5C4)cc3)sc2c1`, the “inhibition” value was 17.9% (inactive).

For `O=C(/C=C/c1ccc2c(c1)OCO2)N1CCN(c2ccccc2F)CC1`, the “inhibition” value was -20.9% (inactive).

On to `COc1ccc(C(C)C)cc1S(=O)(=O)Nc1ccc(Cl)cn1`, for which the “inhibition” value is -19.4% (inactive). For `O=C(Nc1cnc2ccccc2c1)N1CCOCC1` the value was -17.8% (inactive); for `CN(C)S(=O)(=O)Nc1ccc(C(=O)O)cc1`, -28.6% (inactive). For `c1ccc2c(C3=NNC(=NC4CCCCC4)SC3)c[nH]c2c1` the value was 11.5% (inactive). The figure for `O=C(CSc1nc2ccccc2o1)Nc1ccc(N2CCOCC2)cc1` is 1.64% (inactive); for `CNc1nnc(-c2cccc(N(C)C)c2)s1` it is -16% (inactive); for `O=S(=O)(c1ccccc1)N(CC(O)Cn1c2ccccc2c2ccccc21)c1ccccc1` (stereo not drawn) it is -17.4% (inactive).

For `CCCn1c(NCCO)nc2ccccc21`, the “inhibition” value was -16% (inactive). The figure for `COC(=O)C(CCSC)NC(=O)c1cccc([N+](=O)[O-])c1` (stereo not drawn) is -14.9% (inactive). As to `Cc1ccc(CNC(=O)C2CCCN(S(=O)(=O)c3c(C)noc3C)C2)cc1` (stereo not drawn), the “inhibition” value is -21.2% (inactive). The figure for `Cn1cccc1C(=O)OCc1csc(-c2ccccc2)n1` is -2.51% (inactive); for `Nc1ccc(C(=O)OCc2nc3ccccc3[nH]2)cc1` it is 33.1% (inactive). For `Cc1ccc(C)n1-c1cc([N+](=O)[O-])ccc1-n1ccnc1` the value was -23.2% (inactive); for `Cc1cc(-c2csc(NC(=O)c3ccccc3C(F)(F)F)n2)c(C)n1Cc1ccccc1`, -0.27% (inactive); for `Cc1nc(NCc2ccc3c(c2)OCO3)c2oc3ccccc3c2n1`, 6.07% (inactive).

Take `Cc1scc(C(=O)O)c1-c1c(C(=O)O)csc1C`: the “inhibition” value was -32.6% (inactive).

Regarding `O=[N+]([O-])c1ccccc1/C=N/N1CCN(c2ccncc2S(=O)(=O)N2CCCCC2)CC1`, the “inhibition” value was -22.1% (inactive). For `CCOc1ccc(C(=O)NC(=S)Nc2ccc(N3CCCCC3)cc2)cc1[N+](=O)[O-]` the value was -0.74% (inactive); for `CCOc1ccc(CSC(=N)N)cc1[N+](=O)[O-]`, -21.6% (inactive); for `CCOc1ccc(C(=O)Nc2ccccc2CC)cc1[N+](=O)[O-]`, -8.16% (inactive). The figure for `COc1nc(-c2ccccc2)ccc1-c1noc(C)n1` is -9.18% (inactive). The figure for `CCCc1cc(N2CCN(c3ccccn3)CC2)n2nc(C)c(-c3ccccc3)c2n1` is -31% (inactive).

For the compound `CCc1ccc(CNc2ccc(O)cc2)cc1`, the “inhibition” value was 38.4% (inactive). The figure for `Nc1nc(N)nc(-c2ccccc2)n1` is -20.8% (inactive). For `CCn1c2ccccc2c2nnc(SCC(=O)Nc3ccc4c(c3)OCO4)nc21` the value was -30.2% (inactive); for `CCn1c2ccccc2c2cc(NC(=O)COc3ccccc3)ccc21`, -22.1% (inactive); for `CCn1cc(C(=O)OCC(=O)Nc2ccc(S(=O)(=O)N3CCCC3)cc2)c(=O)c2ccc(C)nc21`, -28.5% (inactive). For `CCn1cc(C(=O)O)c(=O)c2cnc(N3CCN(C(=S)NC(=O)c4ccc(Cl)cc4)CC3)nc21` the value was -30.3% (inactive). Take `Cc1ccc(NC(=O)C(=O)NCCOc2ccccc2Cl)cc1`: the “inhibition” value is -9.68% (inactive). The figure for `O=C1CC(c2ccccc2)n2nc(NC(=O)c3ccccc3)nc2N1` (stereo not drawn) is -8.71% (inactive).

Regarding `Cc1ccccc1NC(=O)c1ccc(-n2cncn2)nc1`, the “inhibition” value was -18% (inactive).

Regarding `Nc1cc(N)nc(SCC(=O)Nc2ccc3c(c2)OCCCO3)n1`, the “inhibition” value was -0.22% (inactive). For `Cc1nn(-c2ccc(Cl)cc2)c2[nH]c(=O)c(CNCc3ccc4c(c3)OCO4)cc12` the value was -41.1% (inactive); for `CCCSc1nc(N2CCCC2)c2c(c1C#N)CC(C)(C)OC2`, -15.5% (inactive); for `O=C(CCn1nnc(-c2cccs2)n1)NCc1ccccc1Cl`, -5.72% (inactive). For `Nc1scc(-c2ccncc2)c1Cl` the value was 10% (inactive); for `CN(C)c1ccnc(-n2cccc2/C=N/OCc2ccccc2)c1C#N`, -32% (inactive); for `CCOC(=O)c1cn(CC)c2cc(N3CCOCC3)c(F)cc2c1=O`, 10.1% (inactive). The figure for `CCOC(=O)N1CCN(C(=O)c2cn(CC(C)C)c(=O)c3c2c2ccccc2n3C)CC1` is -23.4% (inactive).

For `Cc1cc(C)c2nc(NNC(=O)c3ccc(S(=O)(=O)N4CCc5ccccc5C4)cc3)sc2c1`, the “inhibition” value was 20.7% (inactive).

As for `Cc1ccc2nc(SCCCCOc3ccccc3)[nH]c2c1`, the “inhibition” value is -9.29% (inactive). For `CN(c1ccccc1)S(=O)(=O)c1cc(C(=O)Nc2nc3ccccc3[nH]2)ccc1Cl` the value was 19.4% (inactive).

For the compound `O=C(CSc1nnnn1-c1ccccc1)CC(=O)Nc1ccc(Cl)cc1`, the “inhibition” value is 14.4% (inactive). The figure for `Cc1cccc(C(=O)NC(=S)Nc2ccc(N3CCOCC3)cc2)c1` is 0.18% (inactive). With `CCn1cc(C(=O)O)c(=O)c2cc(F)c(N3CCN(C(=S)NC(=O)c4ccccc4Cl)CC3)cc21`, the “inhibition” value was 10.2% (inactive). For `CCOC(=O)CSc1n[nH]c(NC(=O)c2cccc(C)c2)n1` the value was 5.34% (inactive). For `CCCS(=O)(=O)N1CCCC(C(=O)N2CCN(c3ccccn3)CC2)C1` (stereo not drawn) the value was -39.9% (inactive); for `COc1cc(NC(=O)CSc2nnnn2Cc2ccc3c(c2)OCO3)cc(OC)c1`, -22% (inactive); for `Cc1cccc(-n2ncc3c(NCc4ccc5c(c4)OCO5)ncnc32)c1`, -0.19% (inactive).

Regarding `O=C1Nc2ccccc2C(O)(C(=O)N2CCCCC2)N1c1ccccc1` (stereo not drawn), the “inhibition” value was 6.65% (inactive). As to `Cc1cccnc1N(C(=O)Nc1ccccc1)C1=NCC(C)(C)S1`, the “inhibition” value was -9.61% (inactive).

In the case of `Cc1nn(-c2ncc(C(F)(F)F)cc2Cl)c(=O)n1-c1cccc(Cl)c1`, the “inhibition” value is -28.3% (inactive). For `CCCc1ccc(C(=O)CCC(=O)O)cc1` the value was 8.77% (inactive); for `COc1ccc(OC)c(C(C(=O)NCc2ccco2)N(C(=O)Cn2nnc3ccccc32)C(C)C)c1` (stereo not drawn), 0.89% (inactive). In the case of `COc1ccc(C2C=C(c3ccc(Cl)cc3)Nc3nc(NC(C)=O)nn32)cc1` (stereo not drawn), the “inhibition” value was -22.6% (inactive). Regarding `C=CCn1c(C)cc(C(=O)CSc2nc(N)cc(N)n2)c1C`, the “inhibition” value was 5.49% (inactive). With `Cc1ccc(C(C(=O)NCc2ccco2)N(CCc2ccccc2)C(=O)Cn2nnc3ccccc32)o1` (stereo not drawn), the “inhibition” value is 7.54% (inactive).

Take `O=C(CN1CCC(NC(=O)c2cccc(F)c2)CC1)NCc1ccccc1F`: the “inhibition” value was -33.2% (inactive). For the compound `CCCOc1ccc(C(=O)CCC(=O)OCC(=O)N2CC(=O)Nc3ccccc32)cc1`, the “inhibition” value is 2.02% (inactive). Regarding `CCn1cc(C(=O)O)c(=O)c2cc(F)c(N3CCN(S(=O)(=O)c4ccc(NC(C)=O)cc4)CC3)cc21`, the “inhibition” value is 26.4% (inactive).

As to `CCCOc1ccc(C(=O)N2CCCC2C(=O)O)cc1` (stereo not drawn), the “inhibition” value is 20.2% (inactive). On to `COc1cccc(C2C3=C(Nc4[nH]n(-c5ccccc5)c(=O)c42)c2ccccc2C3=O)c1` (stereo not drawn), for which the “inhibition” value was 14.4% (inactive). The figure for `COC(=O)c1sc2ccccc2c1-n1cccc1C(=O)C(=O)Nc1ccc(Cl)cc1` is 10.6% (inactive); for `COc1cccc(-n2c(SCC(=O)Nc3ccc4c(c3)CCC4)nc3ccccc3c2=O)c1` it is -5.47% (inactive); for `CCOC(=O)C(NC(=O)c1cccc(Cl)c1)(OCc1ccccc1)C(F)(F)F` (stereo not drawn) it is -24.6% (inactive).

For `COc1ccccc1CC1(C)NC(=O)N(CC(=O)N2CC(C)OC(C)C2)C1=O` (stereo not drawn), the “inhibition” value was -10.6% (inactive).

Regarding `Cn1c(NCc2cccs2)nc2ccccc21`, the “inhibition” value was -7.22% (inactive).

For `COc1ccc(OC)c(S(=O)(=O)N(C)CC(=O)N2CCc3ccccc3C2)c1`, the “inhibition” value was -5.92% (inactive). The figure for `CCCC(=O)c1c[nH]c(C(=O)NCCCN2CCOCC2)c1` is 0.18% (inactive); for `O=S(=O)(Nc1ccc2ccccc2c1)c1ccccc1` it is -2.94% (inactive); for `COc1ccc(N2CCN(C(=O)Nc3ccc(S(=O)(=O)N(C)C)cc3)CC2)cc1` it is 7.43% (inactive).

For `CCc1nc2ccccc2c2nc3ccccc3n12`, the “inhibition” value was -30% (inactive). For `COC(=O)C1C(=O)C=C(N2CCOCC2)CC1(C)C` (stereo not drawn) the value was -12.9% (inactive); for `COC(=O)c1ccc2c(=O)n(CCN3CCOCC3)c(SCC(=O)C(C)(C)C)nc2c1`, -19.7% (inactive); for `CN(C)C(=O)c1cn(N(C)c2ncc(C(F)(F)F)cc2Cl)c(=O)c2ccccc12`, -20.6% (inactive). For `Cc1nc2ccccc2n1CC(=O)NCc1ccccc1` the value was -22% (inactive); for `CCOc1ccc(N/C=C/C(=O)c2ccc(OC)cc2)c([N+](=O)[O-])c1`, -5.92% (inactive). For `O=C(/C=C/c1ccco1)NC(=S)Nc1ccc(N2CCCC2)cc1` the value was 24.7% (inactive).

Source of the values: PubChem BioAssay AID2401 (Southern Research Specialized Biocontainment Screening …, 2010).
